About 2,200 (0.71%) of roughly 310,000 compounds showed an effect of 50% or more. Effects have a minus sign here. Only a selection was taken, and strong results are over-represented in it overall.
What follows are molecules tested against human ether-à-go-go-related gene (hERG) potassium channel (human, UniProt Q12809) (assay: primary screen, population patch clamp on CHO cells stably expressing hERG; higher = less effect of the substance).
Procedure: Briefly, Chinese hamster ovary (CHO) cells stably expressing the hERG channel were dislodged from tissue culture flasks and dispensed into PPC plates. […] During the recording, background leak currents were estimated by a 100 ms step to -80 mV from an initial holding potential of -70 mV and subtracted from the subsequent current measurement. The campaign was conducted in two phases using slight differences in recording protocol. In the first phase, the initial voltage pulse used a 100 ms step to -30 mV from a holding potential of -70 mV, a 2 s conditioning step to +25 mV, and a 2 s test step to -30 mV. During the second phase of the screen, the potential during the conditioning step was raised to +45 mV. In both phases of the campaign, a secondary voltage pulse was applied using the same parameters as the second phase initial pulse. The initial and secondary pulses were applied in the absence of compound, and upon application of 1 μM and 10 μM test concentrations. Small molecule effects on hERG current density were quantified by […].

human ether-à-go-go-related gene (hERG) potassium channel, sequence (Q12809 whole entry, looked up): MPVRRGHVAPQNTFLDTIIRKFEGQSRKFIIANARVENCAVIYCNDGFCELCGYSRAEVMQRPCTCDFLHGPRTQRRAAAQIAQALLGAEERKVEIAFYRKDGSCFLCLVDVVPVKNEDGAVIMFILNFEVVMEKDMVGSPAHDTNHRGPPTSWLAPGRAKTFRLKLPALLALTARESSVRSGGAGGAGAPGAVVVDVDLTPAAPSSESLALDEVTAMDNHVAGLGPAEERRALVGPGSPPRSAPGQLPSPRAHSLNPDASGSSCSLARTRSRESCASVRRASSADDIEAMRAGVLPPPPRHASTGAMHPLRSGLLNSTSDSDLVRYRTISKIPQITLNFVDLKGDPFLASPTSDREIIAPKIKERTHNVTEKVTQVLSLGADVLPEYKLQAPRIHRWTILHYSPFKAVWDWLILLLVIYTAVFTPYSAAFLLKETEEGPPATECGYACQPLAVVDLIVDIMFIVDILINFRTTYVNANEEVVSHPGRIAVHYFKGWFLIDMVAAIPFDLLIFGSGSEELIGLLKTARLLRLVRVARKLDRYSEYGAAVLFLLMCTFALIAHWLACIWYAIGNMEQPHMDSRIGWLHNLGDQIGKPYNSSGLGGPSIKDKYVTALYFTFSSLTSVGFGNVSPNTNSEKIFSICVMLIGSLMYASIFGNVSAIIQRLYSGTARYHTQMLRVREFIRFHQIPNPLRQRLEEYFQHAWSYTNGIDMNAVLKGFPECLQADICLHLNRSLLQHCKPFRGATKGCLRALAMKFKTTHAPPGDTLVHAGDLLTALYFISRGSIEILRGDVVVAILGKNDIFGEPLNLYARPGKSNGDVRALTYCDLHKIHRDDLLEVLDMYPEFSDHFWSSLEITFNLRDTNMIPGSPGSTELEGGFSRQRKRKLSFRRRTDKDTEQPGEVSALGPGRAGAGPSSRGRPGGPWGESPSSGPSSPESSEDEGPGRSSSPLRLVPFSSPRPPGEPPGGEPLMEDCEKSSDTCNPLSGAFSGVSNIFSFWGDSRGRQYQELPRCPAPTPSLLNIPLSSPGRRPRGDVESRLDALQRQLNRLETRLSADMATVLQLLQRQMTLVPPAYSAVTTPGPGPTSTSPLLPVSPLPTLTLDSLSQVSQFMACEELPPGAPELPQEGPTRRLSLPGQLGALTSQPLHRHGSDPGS

Compound	hERG current change (%, negative = inhibition) at 1uM [%]
N=c1c(S(=O)(=O)c2ccccc2)cc2c(=O)n3ccccc3nc2n1C1CCCC1	8.93
CCN1CCCC1Cn1cnc2c([nH]c3ccc(OC)cc32)c1=O (stereo not shown)	-58.5
Cl.Nc1ccc(N2CCN(CCCCN3C(=O)C4CCCN4C3=O)CC2)cc1.O (stereo not shown)	18.3
CN1CCN(CCc2nc3cc(NC(=O)COc4ccc(Cl)cc4)ccc3n2C)CC1	-7.52
CC(C)(C)c1ccc(/C=N/OCC(=O)NCc2ccc(F)cc2)cc1	11.5
CCOC(=O)N1CCN(C(=O)c2ccc([N+](=O)[O-])cc2Cl)CC1	6.8
CCCCn1c(NC(=O)c2ccco2)c(C(=O)OCC)c2nc3ccccc3nc21	-22
Cc1cc(C(=O)NC2CCCCC2)on1	10.2
O=C(NC1CC2CCCC(C1)N2Cc1ccccc1)c1cccc(F)c1 (stereo not shown)	-29.8
CC(C)N1CCN(Cc2cccn2-c2nccs2)CC1CCO (stereo not shown)	11.5
COc1cc(S(=O)(=O)N2CCN(C(=O)c3ccco3)CC2)ccc1Cl	8.83
Cc1ccccc1C(=O)Nc1ccnn1C1CCN(Cc2ccncc2)CC1	-3.47
O=c1c2c3c(sc2n(CCN2CCOCC2)c(=O)n1Cc1ccco1)CCCCC3	-9.12
O=C(CCn1c(=O)c2sccc2n(Cc2cc(=O)n3ccccc3n2)c1=O)NCc1ccco1	-25.1
O=C(NC1CCCC1)C(c1ccccn1)N(Cc1ccccc1F)C(=O)c1csnn1 (stereo not shown)	10.7
CNC(=S)NNC(=O)c1ccccc1Br	15.2
C=C(C)Cn1c(SCC#N)nc2ccccc2c1=O	3.85
Cc1ccc2occ(/C=C/C(=O)O)c(=O)c2c1	9.03
Cc1cc(O)c(C(C)C)cc1NS(=O)(=O)c1ccccc1	10.4
CN1C2C=C(N(C(=O)c3ccc(Cl)cc3)c3ccccc3)CC1CC2.Cl (stereo not shown)	-69.8
CCCNC(=O)CS(=O)(=O)Cc1nc(-c2cccc(OC)c2)oc1C	-284
O=C(CCN1CCN(C/C=C/c2ccccc2)CC1)Nc1cccc(F)c1	-62.6

Compound	hERG current change (%, negative = inhibition) at 1uM [%]
CCOC(=O)C1CCCN(c2nc(C)nc3c2oc2ccccc23)C1.Cl (stereo not shown)	8.69
CCOC(=O)C1=C(c2ccccc2)Nc2ncnn2C1c1cccc(OC)c1OC (stereo not shown)	21.4
COc1ccc(CC(=O)Nc2c(C(=O)N3CCN(c4ccccc4)CC3)oc3ccccc23)cc1OC	-8.82
O=C(CSc1nc(-c2cccs2)nc2ccccc12)NC1CCS(=O)(=O)C1 (stereo not shown)	17.3
CCCCN(CCCNC(=O)c1ccc(CS(=O)(=O)c2c(Cl)cccc2Cl)o1)Cc1ccccc1	-30.5
O=C(O)CCN(CCC(=O)O)c1nnc(SCc2ccccc2)s1	11.7
Cc1ccc(-n2c(SCC3CNC(=O)O3)nnc2-c2ccccc2)cc1C (stereo not shown)	0.305
CCS(=O)(=O)Nc1ccc(C2=NN(C(=O)c3ccco3)C(c3cccc(F)c3)C2)cc1 (stereo not shown)	0.693
CCCc1[nH]n(-c2ccc([N+](=O)[O-])cc2)c(=O)c1C=NCCN1CCNCC1	-9.24
COc1ccc(-n2c(-c3ccc(Br)cc3)c[n+]3c2CCc2ccccc2-3)cc1.[Br-]	-90.6
COc1ccc(NC(=O)CN2CCN(CC(=O)Nc3ccc(OC)c(OC)c3)CC2)cc1	-66.1
O=C(/C=C/c1cccc([N+](=O)[O-])c1)N1CCN(C(=O)c2ccco2)CC1	-53.4
COc1ccc(/C=C/CN2CCN(CCc3ccccc3)C(CCO)C2)cc1 (stereo not shown)	-61.7
CC[N+](CC)(CC)CC(=O)Nc1ccc(SC(F)F)cc1.[Cl-]	27.1
Cc1ccc(SCC(=O)Nc2ccc(C(=O)Nc3ccc(O)cc3)cc2)cc1	12.6
Cc1cc(C)c(S(=O)(=O)NCC2CCC(C(=O)NCCCN3CCC(C)CC3)CC2)c(C)c1 (stereo not shown)	-52.9
CCOc1cccc2sc(N(CCCN(C)C)C(=O)c3ccc(S(=O)(=O)N(C)Cc4ccccc4)cc3)nc12.Cl	-1.82
CCn1cc(CN2CCC(n3nccc3NC(=O)c3ccccc3C)CC2)cn1	-14.9
Cl.O=C(NCCCn1ccnc1)c1ccc(S(=O)(=O)N2CCCCCC2)cc1	9.74
NC(=O)CCCn1c(C(=O)c2cc(Cl)c(N)c(Cl)c2)c2ccc(C(F)(F)F)cc2[n+]1[O-]	5.14
O=[N+]([O-])c1ccccc1NC1CCN(Cc2ccccc2)CC1	-26.7
